# Measured values taken from PubChem BioAssay.
# Inconclusive results are not listed. For some assays here: Measured potencies and affinities stand elsewhere. The source made the active and inactive calls. Unless noted, how the calls were made is not given here.
# Assays:
# [1] = target: ATP-dependent translocase ABCB1 (Homo sapiens) (UniProt P08183); assay: P-glycoprotein substrate transport blockade – cell-based (AID 377; in the data active means fluorescence slope change above about 50%); details: MDR1-expressing cells, fluorescent substrate accumulation slope; stronger effect = higher value; concentration not given here
# Sequence of ATP-dependent translocase ABCB1 (Homo sapiens) (P08183 whole entry, looked up): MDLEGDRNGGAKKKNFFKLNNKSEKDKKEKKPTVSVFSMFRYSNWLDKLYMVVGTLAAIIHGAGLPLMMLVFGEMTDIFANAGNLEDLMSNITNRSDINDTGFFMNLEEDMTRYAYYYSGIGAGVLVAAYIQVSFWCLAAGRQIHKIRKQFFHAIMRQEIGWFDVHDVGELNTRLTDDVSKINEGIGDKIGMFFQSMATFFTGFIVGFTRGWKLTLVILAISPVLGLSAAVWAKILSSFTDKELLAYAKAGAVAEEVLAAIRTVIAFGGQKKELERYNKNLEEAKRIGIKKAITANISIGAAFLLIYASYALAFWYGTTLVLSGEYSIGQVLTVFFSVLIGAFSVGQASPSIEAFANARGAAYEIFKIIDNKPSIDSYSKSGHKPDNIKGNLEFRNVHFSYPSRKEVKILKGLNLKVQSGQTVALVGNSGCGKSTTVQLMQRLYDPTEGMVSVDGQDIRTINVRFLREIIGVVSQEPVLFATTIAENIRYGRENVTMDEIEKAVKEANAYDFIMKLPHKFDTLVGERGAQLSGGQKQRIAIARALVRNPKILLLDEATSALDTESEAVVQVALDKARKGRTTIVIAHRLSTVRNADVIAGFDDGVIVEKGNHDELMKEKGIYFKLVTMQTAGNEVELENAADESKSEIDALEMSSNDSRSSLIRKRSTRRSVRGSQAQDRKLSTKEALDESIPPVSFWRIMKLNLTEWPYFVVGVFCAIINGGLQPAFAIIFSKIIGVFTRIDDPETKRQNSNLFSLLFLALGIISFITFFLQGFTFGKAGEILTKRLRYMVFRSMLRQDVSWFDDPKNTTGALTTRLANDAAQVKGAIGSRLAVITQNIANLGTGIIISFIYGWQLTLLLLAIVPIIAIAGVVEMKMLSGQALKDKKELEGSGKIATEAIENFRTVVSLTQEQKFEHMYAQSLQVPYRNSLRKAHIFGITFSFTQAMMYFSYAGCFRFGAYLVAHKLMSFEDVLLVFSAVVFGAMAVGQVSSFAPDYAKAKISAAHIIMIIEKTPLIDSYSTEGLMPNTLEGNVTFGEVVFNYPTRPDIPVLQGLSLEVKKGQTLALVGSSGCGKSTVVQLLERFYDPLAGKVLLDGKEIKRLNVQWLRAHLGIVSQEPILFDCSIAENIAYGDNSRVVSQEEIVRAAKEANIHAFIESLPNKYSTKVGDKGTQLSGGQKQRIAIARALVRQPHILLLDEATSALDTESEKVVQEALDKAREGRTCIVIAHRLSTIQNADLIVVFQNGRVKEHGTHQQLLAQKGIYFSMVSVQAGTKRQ
# [2] = blockers of polyQ-driven CASP3 activation – cell-based (AID 1583); details: polyglutamine-induced caspase-3 activation, cell assay; stronger effect = higher value;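 tested at 10 µM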
# [3] = blockers of biotin-polyQ monomer incorporation into aggregates – biochemical, solid-phase synthetic aggregates, QA3 (AID 1585); details: polyQ aggregate elongation; EC50: measured here: elongation inhibition potency; inhibition: at 100 µM, stronger effect = higher value
# [4] = yeast 75Q aggregation reduction – 75Q-TubU reporter (AID 1593); details: Yeast 75Q polyglutamine aggregation reporter
# [5] = restoration of touch response, mutant HTT neurons – whole organism, C. elegans mechanosensory neurons, N-terminal huntingtin (AID 1599); details: C. elegans polyQ-huntingtin mechanosensory neurons, stronger effect = higher value
# [6] = blockers of cytochrome c efflux from mitochondria – biochemical, purified mitochondria (AID 1603); details: stronger effect = lower value;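 further: mouse liver mitochondria challenged with calcium chloride; signal normalized to the plate average as 100%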
# [7] = polyglutamine aggregate formation blockers (AID 1604); details: polyglutamine-induced protein aggregation inhibition assay; stronger effect = higher value; tested at 2.5 µM
# [8] = glutamate excitotoxicity neuroprotectants – cell-based, TUNEL DNA degradation staining, MNGlu (AID 1594); details: motor neurons, glutamate-induced death, at 1 µM, stronger effect = higher value
# [9] = blockers of MitoPT in mitochondria (AID 1580); details: isolated mitochondria, permeability transition inhibition
# [10] = target: Huntingtin (Homo sapiens) (UniProt P42858); assay: mutant huntingtin aggregation blockers – QA1, dose response (AID 1584); details: in vitro mutant huntingtin aggregation assay; confirmation test; at 10 µM; stronger effect = lower value
# Sequence of Huntingtin (Homo sapiens) (P42858 whole entry, looked up): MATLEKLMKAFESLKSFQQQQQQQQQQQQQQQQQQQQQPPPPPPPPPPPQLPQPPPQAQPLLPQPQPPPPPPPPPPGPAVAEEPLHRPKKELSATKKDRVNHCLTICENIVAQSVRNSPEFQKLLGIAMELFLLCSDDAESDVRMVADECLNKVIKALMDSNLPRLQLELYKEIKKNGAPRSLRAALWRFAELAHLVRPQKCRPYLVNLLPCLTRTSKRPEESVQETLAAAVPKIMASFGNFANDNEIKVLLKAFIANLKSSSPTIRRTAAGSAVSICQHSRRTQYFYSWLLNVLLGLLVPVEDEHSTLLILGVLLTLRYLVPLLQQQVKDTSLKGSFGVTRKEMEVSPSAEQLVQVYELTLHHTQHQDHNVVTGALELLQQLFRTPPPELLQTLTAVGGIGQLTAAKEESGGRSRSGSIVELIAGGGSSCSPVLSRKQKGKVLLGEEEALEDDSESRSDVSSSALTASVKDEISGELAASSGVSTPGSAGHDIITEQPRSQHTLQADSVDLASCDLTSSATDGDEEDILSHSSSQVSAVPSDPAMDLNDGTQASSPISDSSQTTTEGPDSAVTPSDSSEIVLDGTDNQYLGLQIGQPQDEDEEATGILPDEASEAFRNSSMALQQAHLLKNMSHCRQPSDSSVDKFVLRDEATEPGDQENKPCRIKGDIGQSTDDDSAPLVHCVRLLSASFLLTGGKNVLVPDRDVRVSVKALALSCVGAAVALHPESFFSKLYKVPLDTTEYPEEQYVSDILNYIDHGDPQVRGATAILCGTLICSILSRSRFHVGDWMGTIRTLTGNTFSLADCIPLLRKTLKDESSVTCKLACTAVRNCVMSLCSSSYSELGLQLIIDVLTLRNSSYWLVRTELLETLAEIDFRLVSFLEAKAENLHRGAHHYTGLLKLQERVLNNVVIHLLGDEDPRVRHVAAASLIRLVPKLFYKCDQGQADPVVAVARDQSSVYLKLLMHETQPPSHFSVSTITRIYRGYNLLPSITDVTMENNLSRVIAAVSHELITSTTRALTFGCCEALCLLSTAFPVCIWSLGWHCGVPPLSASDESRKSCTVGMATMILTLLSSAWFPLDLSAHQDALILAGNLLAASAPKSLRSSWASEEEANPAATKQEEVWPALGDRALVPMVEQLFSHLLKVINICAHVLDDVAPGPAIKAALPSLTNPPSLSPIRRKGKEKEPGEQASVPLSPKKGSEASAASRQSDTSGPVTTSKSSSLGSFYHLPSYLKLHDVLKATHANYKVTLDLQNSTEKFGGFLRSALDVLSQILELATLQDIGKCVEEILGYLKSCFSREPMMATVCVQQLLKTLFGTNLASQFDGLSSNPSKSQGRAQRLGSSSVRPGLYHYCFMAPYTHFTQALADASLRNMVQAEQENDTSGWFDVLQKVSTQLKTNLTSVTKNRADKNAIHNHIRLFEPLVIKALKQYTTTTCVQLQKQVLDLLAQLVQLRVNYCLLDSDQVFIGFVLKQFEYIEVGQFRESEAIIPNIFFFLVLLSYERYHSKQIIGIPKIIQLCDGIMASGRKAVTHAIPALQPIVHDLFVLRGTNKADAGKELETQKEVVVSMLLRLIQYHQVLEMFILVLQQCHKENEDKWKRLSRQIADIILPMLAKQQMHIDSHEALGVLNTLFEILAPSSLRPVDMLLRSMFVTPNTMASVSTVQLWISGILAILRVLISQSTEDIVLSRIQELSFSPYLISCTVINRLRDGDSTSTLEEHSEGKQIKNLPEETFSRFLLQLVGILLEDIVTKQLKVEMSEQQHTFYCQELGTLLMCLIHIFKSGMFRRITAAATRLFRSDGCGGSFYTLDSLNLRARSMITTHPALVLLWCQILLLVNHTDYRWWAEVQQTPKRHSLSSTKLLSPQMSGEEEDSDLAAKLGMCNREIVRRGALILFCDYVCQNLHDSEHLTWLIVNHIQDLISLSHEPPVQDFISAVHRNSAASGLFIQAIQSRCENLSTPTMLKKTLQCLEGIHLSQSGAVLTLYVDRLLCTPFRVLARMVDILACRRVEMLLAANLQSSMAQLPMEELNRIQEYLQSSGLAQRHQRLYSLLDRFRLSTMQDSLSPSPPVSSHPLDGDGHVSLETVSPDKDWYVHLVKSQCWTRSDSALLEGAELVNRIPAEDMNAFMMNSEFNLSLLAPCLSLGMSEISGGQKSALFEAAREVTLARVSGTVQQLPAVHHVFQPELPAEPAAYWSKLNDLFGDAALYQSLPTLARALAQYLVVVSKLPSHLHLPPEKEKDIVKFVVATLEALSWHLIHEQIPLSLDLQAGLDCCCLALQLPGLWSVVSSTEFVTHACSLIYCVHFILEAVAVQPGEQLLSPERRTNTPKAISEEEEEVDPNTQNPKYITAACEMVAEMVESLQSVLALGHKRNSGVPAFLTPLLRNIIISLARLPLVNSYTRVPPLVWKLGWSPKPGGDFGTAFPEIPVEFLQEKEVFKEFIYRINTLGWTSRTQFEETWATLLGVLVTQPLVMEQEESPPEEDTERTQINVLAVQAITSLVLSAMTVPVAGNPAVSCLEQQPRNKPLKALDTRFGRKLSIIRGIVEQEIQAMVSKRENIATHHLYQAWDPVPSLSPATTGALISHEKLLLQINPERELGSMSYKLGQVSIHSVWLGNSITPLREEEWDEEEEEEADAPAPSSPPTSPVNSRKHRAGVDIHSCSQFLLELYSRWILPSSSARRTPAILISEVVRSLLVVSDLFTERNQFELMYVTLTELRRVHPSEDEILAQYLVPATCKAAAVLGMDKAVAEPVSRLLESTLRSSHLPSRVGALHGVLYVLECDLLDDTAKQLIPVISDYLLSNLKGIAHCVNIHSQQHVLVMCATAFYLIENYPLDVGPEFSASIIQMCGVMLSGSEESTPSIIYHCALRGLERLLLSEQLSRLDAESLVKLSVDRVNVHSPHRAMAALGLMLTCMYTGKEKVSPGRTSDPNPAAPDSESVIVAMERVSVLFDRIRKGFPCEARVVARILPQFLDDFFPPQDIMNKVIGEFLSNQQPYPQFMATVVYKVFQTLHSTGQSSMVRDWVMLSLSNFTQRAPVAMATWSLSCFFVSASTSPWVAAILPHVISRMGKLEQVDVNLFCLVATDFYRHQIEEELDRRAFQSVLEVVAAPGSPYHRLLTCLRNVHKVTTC
SMILES,fluorescence slope change [1],inhibition [2],EC50 [3],inhibition [3],score [4],rescue above control [5],cytochrome c release ratio [6],inhibition of aggregation [7],protection [8],EC50 [9],aggregation ratio [10]
CCN(CC)CCNc1ccc(CO)c2sc3ccccc3c(=O)c12,-2.7% (inactive),2.1%,71 µM,82.8% (active),1.79,-7.32,1.54,91.6%,–,–,–
Cc1cc(NC(=O)C2=C(O)c3ccccc3S(=O)(=O)N2C)no1,–,49.9%,–,–,0.18,-11.8,1.04,72.2%,–,–,–
Cc1nnc(NS(=O)(=O)c2ccc(N)cc2)s1,9.7% (inactive),18.6%,–,–,1.23,-5.75,1.01,68.2%,35% (active),–,–
CCCCOc1cc(C(=O)NCCN(CC)CC)c2ccccc2n1,–,-0.9%,–,–,1.3,-3.49,1.15,50%,–,–,–
CO[C@@]1(NC(=O)C(C(=O)O)c2ccc(O)cc2)C(=O)N2C(C(=O)O)=C(CSc3nnnn3C)CO[C@@H]21 (some centres not stated),63.7% (active),10.7%,2 µM,91.1% (active),1.04,12.8,0.83,72.2%,–,–,–
Nc1ccc(S(N)(=O)=O)cc1,–,-14.5%,–,–,1.26,0.93,1.06,81.5%,–,–,–
Cc1ccc(C(C)C)cc2c(C)ccc1-2,–,0.23%,57 µM,73.4% (active),-2.73,1.94,3.4,30.6%,–,–,–
Oc1c(Cl)cc(Cl)cc1Sc1cc(Cl)cc(Cl)c1O,–,-9.02%,–,–,-0.24,9.15,0.74,-7.69%,–,0.3 µM (active),–
CC1(C)S[C@@H]2[C@H](NC(=O)C(C(=O)O)c3ccccc3)C(=O)N2[C@H]1C(=O)O (some centres not stated),–,9.67%,–,–,1.9,-7.2,0.95,60.9%,–,–,–
O=C(Nc1ccc([N+](=O)[O-])cc1Cl)c1cc(Cl)ccc1O,–,63.3%,–,–,1.5,-13,0.91,41.7%,–,–,–
CCCCCCCCNC(C)C(O)c1ccc(SC(C)C)cc1 (configuration not stated),–,71.7%,–,–,-1.11,0,0.61,63%,–,–,–
CC1=C(C(=O)O)N2C(=O)[C@@H](NC(=O)[C@H](N)c3ccc(O)cc3)[C@H]2SC1,–,-20.4%,–,–,1.38,2.74,0.96,74.6%,–,–,–
NC(=O)NC1NC(=O)NC1=O (configuration not stated),–,2.28%,–,–,1.2,-1.57,0.93,74.6%,–,–,–
CCCCCCc1ccc(O)cc1O,–,8.69%,–,–,0,-4.19,0.54,56.7%,–,–,–
NS(=O)(=O)c1cc2c(cc1Cl)NC(CSCc1ccccc1)=NS2(=O)=O,78.4% (active),25.2%,–,–,1.43,-12.2,1.07,47.9%,57% (active),–,–
CN(C)/N=N/c1nc[nH]c1C(N)=O,–,17.5%,–,–,1.36,-5.12,0.99,9.26%,–,–,–
O=C1c2c(O)cccc2Cc2cccc(O)c21,–,18.6%,–,–,1.5,0.38,0.41,37.9%,–,–,0.75

SMILES,fluorescence slope change [1],inhibition [2],EC50 [3],inhibition [3],score [4],rescue above control [5],cytochrome c release ratio [6],inhibition of aggregation [7],protection [8],EC50 [9],aggregation ratio [10]
C=C1c2cccc(O)c2C(O)=C2C(=O)[C@]3(O)C(O)=C(C(N)=O)C(=O)[C@@H](N(C)C)[C@@H]3[C@@H](O)[C@H]12,–,-86.7%,132 µM,60% (active),0.99,0,0.49,29.5%,–,–,–
COc1cc(NS(=O)(=O)c2ccc(N)cc2)nc(OC)n1,–,1.07%,–,–,1.14,-2.33,0.86,67.5%,–,–,–
Cn1c([N+](=O)[O-])cnc1COC(N)=O,–,-0.12%,–,–,1.29,8.28,0.98,44.8%,–,–,–
Oc1c(Br)cc(Br)c2cccnc12,–,46.3%,–,–,-0.06,10.9,2,80.3%,–,–,–
C[C@H]1c2cccc(O)c2C(O)=C2C(=O)[C@]3(O)C(O)=C(C(N)=O)C(=O)[C@@H](N(C)C)[C@@H]3[C@@H](O)[C@@H]21,–,-6.11%,–,–,0.83,0,0.35,64.1%,–,–,–
NC(N)=NS(=O)(=O)c1ccc(N)cc1,–,-31.1%,–,–,1.49,-3.67,1.37,93.6%,–,–,–
CCC(Cc1c(I)cc(I)c(N)c1I)C(=O)O (configuration not stated),–,-9.96%,–,–,-1.24,-0.81,1.14,1.96%,–,–,–
Oc1c(Cl)cc(Cl)c(Cl)c1Cc1c(O)c(Cl)cc(Cl)c1Cl,–,5.38%,–,–,-1.67,-6.64,0.45,91.6%,–,0.3 µM (active),–
O=C(N[C@H](CO)[C@H](O)c1ccc([N+](=O)[O-])cc1)C(Cl)Cl,–,-3.82%,–,–,1,-3.71,0.72,55%,–,–,–
COc1ccc(C2C(=O)c3ccccc3C2=O)cc1,–,2.6%,–,–,0.47,-9.34,1.11,79.6%,–,–,–
COc1ccc2cc3[n+](cc2c1OC)CCc1cc2c(cc1-3)OCO2,–,-15.4%,–,–,0.32,10.8,0.96,65.2%,–,–,–
NC(=O)N/N=C/c1ccc([N+](=O)[O-])o1,–,21.9%,–,–,1.11,14.1,1.45,74.9%,–,–,–
CC1=C(C(=O)O)N2C(=O)[C@@H](NC(=O)[C@H](N)C3=CCC=CC3)[C@H]2SC1,–,-6.99%,–,–,1.49,19,0.86,74.7%,–,–,–
CC(C)NCC(O)c1ccc2ccccc2c1 (configuration not stated),–,0.74%,–,–,1.15,-8.05,0.68,88%,–,–,–
CN1C(C(=O)Nc2ccccn2)=C(O)c2sccc2S1(=O)=O,–,-15.4%,–,–,0.84,-5.04,1.03,69.7%,–,–,–
O=C(OCc1ccccc1)c1ccccc1,–,4.26%,–,–,0.45,0.5,1.04,74%,–,–,–
